Experimental data as given in PubChem BioAssay (EPA / NIEHS).
Inconclusive results are not listed. Calls of active or inactive are those of the source. The calls were made as follows: active = hit-call score of the fitted dose curve at least 0.9, where 1 is the maximum; inconclusive = response in the unintended direction; inactive = score below 0.9.

Molecular target: Oxysterols receptor LXR-beta (Homo sapiens) (UniProt P55055)
Assay: ATG_LXRb_TRANS: Attagene TRANS-FACTORIAL HepG2 Assay for human Liver X Receptor beta (LXRb) (AID 2282981)
Details: HepG2 Attagene TRANS GAL4-LXRb reporter, mRNA
Procedure: ATG_TRANS is a cell-based, multiplexed-readout assay that uses HepG2, a human liver cell line, with measurements taken at 24 hours after chemical dosing in a 24-well plate.ATG_LXRb_TRANS is one of 30 assay component(s) measured or calculated from the ATG_TRANS assay. It is designed to make measurements of mRNA induction, a form of inducible reporter, as detected with fluorescence intensity signals by Reverse transcription polymerase chain reaction (RT-PCR) and Capillary electrophoresis technology.Data from the assay component ATG_LXRb_TRANS was analyzed into 1 assay endpoint. This assay endpoint, ATG_LXRb_TRANS, was analyzed in the positive analysis fitting direction relative to DMSO as the negative control and baseline of activity. Using a type of inducible reporter, measures of mRNA for gain-of-signal activity can be used to understand the reporter gene at the transcription factor-level as they relate to the gene NR1H2. Furthermore, this assay endpoint can be referred to as a primary readout, because this assay has produced multiple assay endpoints where this one serves a reporter gene function. To generalize the intended target to other relatable targets, this assay endpoint is annotated to the nuclear receptor intended target family, where the subfamily is non-steroidal.
Human liver HepG2 cells are transiently transfected with multiple reporter transcription units (MRTUs) in 6-well plates using FuGene 6 reagent (Roche; 3 ml FuGene/1 mg DNA). The MRTU constructs are regulated by a cis-regulating element (promoter). […] A major difference between the CIS and TRANS system is that in CIS activities of endogenous TFs are measured, whereas the TRANS assay evaluates changes in activities of exogenous, chimeric NR-Gal4 proteins. […] At the end of 24 hour incubation, total RNA was isolated using TriZol reagent (Invitrogen). The isolated RNA is then reverse-transcribed using oligo(dT) primer and Mo-MLV reverse transcriptase (Invitrogen) with DNAse I (Ambion) treatment for 30 min. The one-tenth of the produced cDNA was amplified by PCR using Taq DNA polymerase (Invitrogen) and two reporter sequence-specific primers. The PCR products were fluorescently labeled by primer extension with 6-arboxyfluorescein (6-FAM) 5'-labeled reporter sequence-specific primer (2 min at 95 C, 20 s at 68 C and 10 min at 72 C) and these products were digested with 5U of HpaI (New England Biolabs) for 2h at 37 C. The fragments were purified using Qiaquick PCR columns (Qiagen), analyzed on an ABI 3130xL genetic analyzer (Applied Biosystems) with peak positions identified by using a set of X-rhodamine (ROX)-labeled MapMarker1000 molecular weight standards (BioVentures). The raw capillary electrophoresis data was processed using Attagraph software (Attagene).

Oxysterols receptor LXR-beta (Homo sapiens), sequence (P55055 whole entry, looked up): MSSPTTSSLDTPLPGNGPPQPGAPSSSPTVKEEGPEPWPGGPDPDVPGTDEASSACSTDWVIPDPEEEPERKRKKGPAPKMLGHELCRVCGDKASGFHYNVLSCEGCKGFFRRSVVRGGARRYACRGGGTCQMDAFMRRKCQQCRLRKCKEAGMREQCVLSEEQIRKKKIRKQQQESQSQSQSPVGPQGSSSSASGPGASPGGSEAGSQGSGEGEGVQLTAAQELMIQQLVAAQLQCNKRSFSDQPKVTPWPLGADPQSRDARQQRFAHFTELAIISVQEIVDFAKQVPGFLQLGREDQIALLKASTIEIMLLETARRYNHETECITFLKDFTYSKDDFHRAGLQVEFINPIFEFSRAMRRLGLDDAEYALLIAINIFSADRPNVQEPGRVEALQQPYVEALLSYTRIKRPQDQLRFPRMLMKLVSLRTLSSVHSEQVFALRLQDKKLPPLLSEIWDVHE

SMILES | outcome | AC50
CCCCC(CC)CCC(CC(C)C)OS(=O)(=O)O (stereo not given) | inactive | 
Cc1ccc([N+](=O)[O-])cc1S(=O)(=O)O | inactive | 
CCN(CCC#N)c1ccc(N=Nc2c(Cl)cc([N+](=O)[O-])cc2Cl)cc1 | inactive | 
Nc1nc2ccccc2[nH]1 | inactive | 
CC(C)=CCCC(C)C=O (stereo not given) | inactive | 
CC(=O)[C@H]1[C@H](C#N)C[C@H]2[C@@H]3CC=C4C[C@@H](O)CC[C@]4(C)[C@H]3CC[C@@]21C | inactive | 
C=CC(=O)OCCOC(=O)C=C | inactive | 
CC(C)(C)c1ccc(N)cc1 | inactive | 
FC(F)(F)C(=NOCC1OCCO1)c1ccc(Cl)cc1 | inactive | 
CC(=O)[C@@]1(O)CC[C@H]2[C@@H]3C[C@H](C)C4=CC(=O)C=C[C@]4(C)[C@@]3(F)[C@@H](O)C[C@@]21C | inactive | 
c1ccc(CCCc2ccncc2)cc1 | inactive | 
CCN(Cc1cccc(S(=O)(=O)O)c1)c1ccc(C(=C2C=CC(=[N+](CC)Cc3cccc(S(=O)(=O)[O-])c3)C=C2)c2ccccc2)cc1 | inactive | 
C=COCCCC | inactive | 
O=CN1CCCCC1 | inactive | 
C=C(C)C(=O)OCCO | inactive | 
CCCCCCCCCCCCCCCC[n+]1ccccc1 | inactive | 
C=C(C)CCO | inactive | 
C[Si](C)O[Si](C)(C)O[Si](C)(C)O[Si](C)C | inactive | 
CCCCCCCC/C=C\CCCCCCCC(=O)O | inactive | 
CC1(C)O[C@@H]2C[C@H]3[C@@H]4C[C@H](F)C5=CC(=O)C=C[C@]5(C)[C@@]4(F)[C@@H](O)C[C@]3(C)[C@]2(C(=O)CO)O1 | inactive | 

SMILES | outcome | AC50
N[C@H]1C(O)O[C@H](CO)[C@H](O)[C@@H]1O (stereo not given in full) | inactive | 
CCC(Cc1ccccc1)(C(=O)c1ccc(N2CCOCC2)cc1)N(C)C (stereo not given) |  | 27.5 µM (active)
O=c1c2ccccc2nnn1CCl | inactive | 
Cc1cc(C)c(C)c(O)c1 | inactive | 
COc1cc(NC(=O)CC(C)=O)c(OC)cc1Cl | inactive | 
O=C(O)c1cc2ccccc2nc1C(=O)O | inactive | 
C=C[Si](OC(C)=O)(OC(C)=O)OC(C)=O | inactive | 
O=C1CCCN1CCO | inactive | 
O=C(OCC1CCC2OC2C1)C1CCC2OC2C1 (stereo not given) | inactive | 
c1ccc2c(c1)ccc1cc3c(ccc4ccccc43)cc12 | inactive | 
CC(C)c1ccc2cc(C(C)C)ccc2c1 | inactive | 
O=C(O)CC(C(=O)O)C(CC(=O)O)C(=O)O (stereo not given) | inactive | 
[Cl][Nd]([Cl])[Cl] | inactive | 
CC1=Nc2ccc3ccccc3c2C1(C)C | inactive | 
O=S1(=O)OC(c2ccc(O)cc2)(c2ccc(O)cc2)c2ccccc21 | inactive | 
CC(C)=CCC[C@H](C)CCO | inactive | 
CC=C1CC2C=CC1C2 (stereo not given) | inactive | 
CCCCCCCC(C)=O | inactive | 
Oc1ccc(Cl)cc1Cc1cc(Cl)ccc1O | inactive | 
CC(=O)OCC(C)OC(C)=O (stereo not given) | inactive | 
